Rows were chosen to be rich in hits. Some 19% of all compounds tested hit in one or more screens of this group.
TDP1 inh – qHTS Assay for Inhibitors of Tyrosyl-DNA Phosphodiesterase (TDP1) | Tyrosyl-DNA phosphodiesterase 1 (Homo sapiens), Q9NUW8 | recombinant TDP1, AlphaScreen DNA substrate cleavage | Potency, µM (series often up to 130 µM), for inactives: at the top dose activity change, negative = inhibition, most hits filed as inhibitors | hit rate 0.28% among 350,000 | AID 485290, 2010; further: nearly all actives have a fitted effect of over 40% in size
Target sequence (Q9NUW8 whole entry, looked up): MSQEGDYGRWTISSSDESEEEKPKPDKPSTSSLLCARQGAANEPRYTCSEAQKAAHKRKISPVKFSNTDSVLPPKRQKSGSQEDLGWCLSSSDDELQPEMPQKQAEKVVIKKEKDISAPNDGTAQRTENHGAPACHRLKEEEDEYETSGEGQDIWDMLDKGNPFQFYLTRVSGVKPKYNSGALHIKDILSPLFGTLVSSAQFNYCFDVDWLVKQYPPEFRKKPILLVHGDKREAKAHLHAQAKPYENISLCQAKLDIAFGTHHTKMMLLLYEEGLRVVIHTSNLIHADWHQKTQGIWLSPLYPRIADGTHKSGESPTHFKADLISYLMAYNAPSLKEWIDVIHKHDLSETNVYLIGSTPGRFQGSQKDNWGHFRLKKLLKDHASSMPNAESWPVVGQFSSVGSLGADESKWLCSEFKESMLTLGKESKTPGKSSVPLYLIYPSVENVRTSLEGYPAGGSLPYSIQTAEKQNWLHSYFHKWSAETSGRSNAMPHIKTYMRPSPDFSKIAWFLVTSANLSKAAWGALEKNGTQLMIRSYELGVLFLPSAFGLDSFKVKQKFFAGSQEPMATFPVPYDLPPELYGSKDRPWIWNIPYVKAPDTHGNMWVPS
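E. coli-derived human Tdp1, 1 nM final. Cpd preinc 15 min RT; substrate 15 nM final, 5 min RT; AS bead mix 10 ug/ml final, 10 min RT. Signal loss = tyrosine-FITC cleavage. No-enzyme wells = max signal.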
DT40 TDP1 CPT – qHTS for Inhibitors of human tyrosyl-DNA phosphodiesterase 1 (TDP1): qHTS in cells in presence of CPT. Potency, µM (top dose mostly 46.2 µM), inactives show top-dose activity change, negative = growth inhibition, usual class: inhibitors. hit rate 12% among 420,000. chicken DT40 Tdp1-/-;hTDP1 cells + 20 nM CPT, ATP luminescence, 48 h; further: nearly all actives have a fitted effect of over 55% in size
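Cell growth measured by CellTiter-Glo luminescence after a minimum 48 h, 37 C compound exposure with 20 nM CPT in Tdp1-knockout DT40 cells stably expressing hTDP1, seeded 400/well; qHTS titration format.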
DT40 TDP1 no CPT – qHTS for Inhibitors of human tyrosyl-DNA phosphodiesterase 1 (TDP1): qHTS in cells in absence of CPT. DT40 Tdp1-/- hTDP1 cells, no CPT, ATP luminescence, 48 h. Potency, µM (doses to about 46.2 µM), without a hit: at the top dose activity change, negative = growth inhibition, hits mostly inhibitors. hit rate 15% among 420,000. AID 686978, 2013; further: nearly all actives have a fitted effect of over 55% in size
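Compound effects on proliferation are scored in DT40 Tdp1-/-;hTDP1 cells in the absence of CPT. ATP levels (CellTiter-Glo luminescence) are recorded after a ≥48 hr, 37 °C incubation.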
VP16 counter – VP16 counterscreen qHTS for inhibitors of ROR gamma transcriptional activity; Drosophila S2 Gal4-VP16 UAS-luciferase, luminescence, 20 h; hit rate 3.5% among 310,000; AID 2546, 2010; Potency, µM (highest dose often 53.6 µM), without a hit: at the highest dose activity, negative = inhibition, usual class: inhibitors;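 further: Gal4-VP16 expression switched on by copper sulfate through the metallothionein promoter; nearly all actives have a fitted effect of over 50% in size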
RORgamma inh – qHTS for inhibitors of ROR gamma transcriptional activity; hit rate 5.4% among 310,000; Drosophila S2 Gal4-RORgamma UAS-luciferase reporter, 20 h; Potency, µM (highest dose often 53.6 µM), inactives show top-dose activity change, negative = inhibition, hits mostly inhibitors; Nuclear receptor ROR-gamma (Mus musculus), P51450; further: nearly all actives have a fitted effect of over 60% in size
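Luminescence from a UAS-regulated Photinus luciferase reporter in stably transfected Drosophila Schneider cells is measured; decreased signal marks ROR gamma inhibition. Fusion expression is induced by 700 uM copper sulfate for 20 hr.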
Numbers without * were called inactive; ! = not active in a repeat. The call rests on the fitted dose curve; in most records, active means well fitted curve in the direction sought with a large enough effect; inconclusive means small, poorly fitted or top-dose-only effect, or another doubt; inactive means no such curve, though single readings can be large; an effect the other way counts as inactive or inconclusive. On the % scale 0 is the no-effect control and ±100 the full control effect; potency means the concentration at half of the fitted maximal effect.

`COc1ccc(N2C(=O)C(Cl)=C(Nc3ccc(OC)cc3OC)C2=O)cc1` gave TDP1 inh 5%, DT40 TDP1 CPT 2%, DT40 TDP1 no CPT inconclusive, VP16 counter -13% and RORgamma inh inconclusive.
`Cc1cccc(NC(=O)C2CCN(S(=O)(=O)c3c(C)c(C)cc(C)c3C)CC2)n1` gave TDP1 inh 5%, DT40 TDP1 CPT 15µM* and DT40 TDP1 no CPT 16µM*.
Cc1ccc2c(c1)c1c(n2CC(O)Cn2c(C)nc3ccccc32)CCCC1 (stereo not given) was read as TDP1 inh 7%, DT40 TDP1 CPT 23µM*, DT40 TDP1 no CPT inconclusive, VP16 counter -24% and RORgamma inh 1.6µM*.
`O=C(c1cnn2c(C(F)(F)F)cc(-c3ccco3)nc12)N1CCc2ccccc2C1` gave TDP1 inh 3%, DT40 TDP1 CPT inconclusive, DT40 TDP1 no CPT inconclusive, VP16 counter -16% and RORgamma inh -6%.
Fc1ccc(NC(=S)NCCc2ccccn2)cc1 was read as TDP1 inh -5%, DT40 TDP1 CPT 4%, DT40 TDP1 no CPT inconclusive, VP16 counter inconclusive and RORgamma inh 10µM*.
`Cc1ccc(OCCn2cc(/C=C/C(=O)O)c3ccccc32)cc1` gave DT40 TDP1 CPT -13%, DT40 TDP1 no CPT 18%, VP16 counter -1% and RORgamma inh 22%.
Screening Cc1ccc(Cn2c(SCc3ccc(C(=O)NC4CCCCC4)cc3)nc3ccncc32)cc1 returned TDP1 inh 8%, DT40 TDP1 CPT inconclusive and DT40 TDP1 no CPT 21µM*.
For CC(C)(C)c1ccc(S(=O)(=O)NCC(=O)Nc2ccc(-c3nc4ccccc4s3)cc2)cc1 the results were TDP1 inh 2%, DT40 TDP1 CPT -3%, DT40 TDP1 no CPT -26%, VP16 counter inconclusive and RORgamma inh 0%.
`COc1ccc(-c2nc3cnc(N4CCNCC4)nc3n(Cc3cccc(OC)c3)c2=O)cc1` gave DT40 TDP1 CPT 6.5µM*, DT40 TDP1 no CPT 4.6µM*, VP16 counter inconclusive and RORgamma inh inconclusive.
`COC(=O)c1c(-c2ccc(N(C)C)cc2)oc2c1C(OC)CCC2` (stereo not given) gave DT40 TDP1 CPT inconclusive and DT40 TDP1 no CPT 18µM*.
For COc1ccc(S(=O)(=O)N2CCC(C(=O)NCCc3c[nH]c4ccccc34)CC2)cc1 the results were DT40 TDP1 CPT inconclusive, DT40 TDP1 no CPT 0%, VP16 counter 12% and RORgamma inh 43%.
Screening CCC(=O)NC(c1cccs1)c1cc([N+](=O)[O-])c2cccnc2c1O (stereo not given) returned TDP1 inh 4%, DT40 TDP1 CPT 21µM*, DT40 TDP1 no CPT inconclusive, VP16 counter 5µM* and RORgamma inh 3.2µM*.
`O=C(NNC(=O)OCc1ccccc1)OCc1ccccc1` gave DT40 TDP1 CPT -2% and DT40 TDP1 no CPT -9%.
For O=C(NCCCn1ccnc1)c1[nH]c(C(F)(F)F)nc1-c1ccccc1 the results were DT40 TDP1 CPT 4% and DT40 TDP1 no CPT 22%.
For COc1ccc(S(=O)(=O)NNC(=O)c2cc3cc4ccccc4nc3s2)cc1 the results were TDP1 inh 6%, DT40 TDP1 CPT -8%, DT40 TDP1 no CPT -4%, VP16 counter 22µM* and RORgamma inh inconclusive.
For CCN(CC)CCCNC(=O)c1cn(-c2cccc(OC)c2)c(=O)c2ccccc12 the results were DT40 TDP1 CPT 8%, DT40 TDP1 no CPT -3%, VP16 counter 6% and RORgamma inh 14%.
Screening CCN(CC)S(=O)(=O)c1cc(NC(=O)C(C)N2CCc3ccccc32)ccc1C (stereo not given) returned TDP1 inh 5%, DT40 TDP1 CPT inconclusive, DT40 TDP1 no CPT 26µM*, VP16 counter 5% and RORgamma inh 37%.
Screening CC(=O)c1cccc(NS(=O)(=O)c2ccc(N/C=C\C(=O)c3ccc(F)cc3)cc2)c1 returned TDP1 inh 4%, DT40 TDP1 CPT 13µM*, DT40 TDP1 no CPT 10µM*, VP16 counter 7% and RORgamma inh 23%.
For CC(OC(=O)c1ccccc1NS(=O)(=O)c1cccc(C(F)(F)F)c1)C(=O)N(C)Cc1ccccc1 (stereo not given) the results were TDP1 inh -3%, DT40 TDP1 CPT inconclusive, DT40 TDP1 no CPT 23µM*, VP16 counter 0% and RORgamma inh inconclusive.
Screening COC(=O)[C@H](CCSC)NC(=O)NCc1ccccn1 returned TDP1 inh -2%, DT40 TDP1 CPT 6%, DT40 TDP1 no CPT -2%, VP16 counter -3% and RORgamma inh 8%.
COc1cccc(C(=O)NCCc2csc3nc(-c4ccccc4F)nn23)c1OC was read as TDP1 inh 1%, DT40 TDP1 CPT 26µM* and DT40 TDP1 no CPT 15µM*.
Cc1ccc(Cl)cc1N1CCN(C(=O)C2CCN(S(=O)(=O)c3cn(C)cn3)CC2)CC1 was read as TDP1 inh -1%, DT40 TDP1 CPT inconclusive and DT40 TDP1 no CPT inconclusive.
Cc1cc(C)cc(N2C(=O)N(CC(=O)c3ccc(Br)cc3)c3ccccc3S2(=O)=O)c1 was read as TDP1 inh 5%, DT40 TDP1 CPT -4% and DT40 TDP1 no CPT -18%.
For CC(C)(C)c1ccc(Cn2nnc3c(=O)[nH]c(C4CCN(C(=O)Cc5cccs5)CC4)nc32)cc1 the results were TDP1 inh 11%, DT40 TDP1 CPT inconclusive, DT40 TDP1 no CPT 21µM*, VP16 counter inconclusive and RORgamma inh 32%.
Screening O=C(Nc1nccs1)[C@@H]1CCCN1S(=O)(=O)c1ccccc1F returned TDP1 inh 5%, DT40 TDP1 CPT -10% and DT40 TDP1 no CPT 1%.
Screening C(=C\c1ccnc2ccccc12)/c1cc2c3c(c1)CCCN3CCC2 returned DT40 TDP1 CPT 2.2µM* and DT40 TDP1 no CPT 2µM*.
For CCN(CC)c1ccc(NC(=O)c2sc3nc4c(cc3c2N)CN(C)CC4)cc1 the results were TDP1 inh 7%, DT40 TDP1 CPT inconclusive and DT40 TDP1 no CPT 16µM*.
For Cn1c(/C=N/c2nc3ccccc3[nH]2)nc2ccccc21 the results were TDP1 inh 9%, DT40 TDP1 CPT inconclusive, DT40 TDP1 no CPT inconclusive, VP16 counter inconclusive and RORgamma inh 18µM*.

Bioassay records from PubChem BioAssay.
